Enrichment ratio data for 153 variants are collected here from a collection of fitness landscapes (doi:10.1126/science.1257360).

The full ranking holds about 140,000 sequences; the median of “enrichment ratio after two sorts for PhoP signalling” is about 0, and the highest 2% start at about 11. The sample holds the highest values, similar sequences and a random draw of the others, so the mix is not that of the screen.

B1: PhoQ; a variant is named by its letters at X, in order, P23837 (parent)
chain: MKKLLRLFFPLSLRVRFLLATAAVVLVLSLAYGMVALIGYSVSFDKTTFRLLRGESNLFYTLAKWENNKLHVELPENIDKQSPTMTLIYDENGQLLWAQRDVPWLMKMIQPDWLKSNGFHEIEADVNDTSLLLSGDHSIQQQLQEVREDDDDAEMTHSVAVNVYPATSRMPKLTIVVVDTIPVELKSSYMVWSWFIYVLSANLLLVIPLLWVAAWWSLRPIEALAKEVRELEEHNRELLNPATTRELTSLVRNLNRLLKSERERYDKYRTTLTDLTHSLKTPLXXLQXXLRSLRSEKMSVSDAEPVMLEQISRISQQIGYYLHRASMRGGTLLSRELHPVAPLLDNLTSALNKVYQRKGVNISLDISPEISFVGEQNDFVEVMGNVLDNACKYCLEFVEISARQTDEHLYIVVEDDGPGIPLSKREVIFDRGQRVDTLRPGQGVGLAVAREITEQYEGKIVAGESMLGGARMEVIFGRQHSAPKDE

The variants in this test derive from B1. Nature of the test: enrichment ratio after two sorts for PhoP signalling (ratio (wild type AVST 3.29)); higher = more functional. The note with it: with PhoP (E. coli).
For IKKC, the enrichment ratio is at most 0.25.
Regarding ANVL, the enrichment ratio amounted to 13.9.
ANSL: the enrichment ratio worked out at 16.8.
In the case of ANYM it was 0.253; in that of AHIL, at most 0.25.
ADVL: the enrichment ratio worked out at 3.21.
In the case of ANYN it was at most 0.25; in that of HWVL, at most 0.25; in that of ANIL, 22.8.
With ANNL, the enrichment ratio is 15.7.
In the case of ADSL it was at most 0.25; in that of ARSL, 0.309.
In the case of AIIL it was 1.11; in that of GFRD, at most 0.25; in that of EGVS, at most 0.25.
In the case of WVKG it was at most 0.25.
Take NCEQ: the enrichment ratio is at most 0.25.
In the case of GGVL it was 7.68; in that of NKTR, at most 0.25.
In the case of TKIL, the enrichment ratio is 8.86.
In the case of AICL it was 17.5.
Regarding AQRL, the enrichment ratio is at most 0.25.
With ANCL, the enrichment ratio came to 21.8.
In the case of AKCL it was 3.3; in that of ADIL, 8.79.
In the case of AKIL it was 18.4.
In the case of WICL it was at most 0.25; in that of AWCL, 0.642; in that of AQEL, at most 0.25.
For the variant AQCL, the enrichment ratio turned out to be 16.
In the case of NICL it was 3.87; in that of EAPP, at most 0.25.
Take VFQT: the enrichment ratio was at most 0.25.
In the case of VNLF it was at most 0.25.
Consider YIYL, for which the enrichment ratio was at most 0.25.
In the case of IDEK it was at most 0.25; in that of TVNP, at most 0.25; in that of YDMC, at most 0.25.
For the variant WVMR, the enrichment ratio is at most 0.25.
For KNDA, the enrichment ratio is at most 0.25.
In the case of NLGK it was at most 0.25; in that of IKGA, at most 0.25; in that of WTQR, at most 0.25.
With ACSG, the enrichment ratio was determined as 12.3.
In the case of WISN it was at most 0.25; in that of AISG, 19; in that of AVSG, 16.7.
Regarding AHSG, the enrichment ratio stood at 6.86.
With TIKN, the enrichment ratio was at most 0.25.
On to ARSG, for which the enrichment ratio was at most 0.25.
In the case of KKSG it was at most 0.25; in that of ACSN, 4.45.
Consider TISN, for which the enrichment ratio came to 13.4.
In the case of ACSR it was 7.12.
In the case of ADSG it was 1.26; in that of FHWW, at most 0.25.
Consider EFGD, for which the enrichment ratio is at most 0.25.
In the case of HEGI it was at most 0.25.
In the case of PMHY it was at most 0.25.
In the case of DEAG it was at most 0.25.
As to PCRA, the enrichment ratio is at most 0.25.
With MPIN, the enrichment ratio was at most 0.25.
As to QRYD, the enrichment ratio is at most 0.25.
On to DRYI, for which the enrichment ratio was at most 0.25.
In the case of RDAL it was at most 0.25; in that of KVFV, at most 0.25.
On to WISG, for which the enrichment ratio is at most 0.25.
In the case of PISG it was at most 0.25; in that of TISG, 19.4.
For the variant VGFY, the enrichment ratio was at most 0.25.
Regarding MQYW, the enrichment ratio is at most 0.25.
In the case of SQLQ it was 13.6; in that of LNLQ, at most 0.25; in that of TPLQ, at most 0.25.
For SNLQ, the enrichment ratio is 15.3.
In the case of KQLQ it was at most 0.25; in that of MMLQ, at most 0.25; in that of SALQ, 17.5.
In the case of TMLQ it was 12.2; in that of YALQ, 4.04; in that of NMLQ, at most 0.25.
In the case of DPLQ it was at most 0.25.
Take SILQ: the enrichment ratio came out at 6.96.
In the case of YDYH it was at most 0.25; in that of SRDH, at most 0.25.
In the case of TGMF it was 9.36; in that of FPKH, at most 0.25; in that of PMKR, at most 0.25.
In the case of KGCL it was at most 0.25; in that of DMWF, at most 0.25; in that of SAVH, 7.41.
With DYTW, the enrichment ratio was at most 0.25.
In the case of SSLQ it was 14.5; in that of SRLQ, 0.442; in that of SQLT, 11.
In the case of SELQ it was 27.9; in that of SQLA, 11.7; in that of SPLQ, at most 0.25.
In the case of SYLQ it was 2.49; in that of STLQ, 18.3.
For SLLQ, the enrichment ratio is 7.5.
Turning to SQLS, the enrichment ratio came out at 7.34.
For the variant KYLQ, the enrichment ratio is at most 0.25.
In the case of SFLQ it was 2.41; in that of SFQN, at most 0.25.
In the case of PRSD it was at most 0.25.
In the case of KDLQ it was at most 0.25; in that of SGLR, at most 0.25.
LTLQ: the enrichment ratio was found to be 2.15.
In the case of SGLQ it was 16.6; in that of TDLQ, 18.8.
For the variant RGLQ, the enrichment ratio is at most 0.25.
In the case of HQEY it was at most 0.25.
With FHKA, the enrichment ratio is at most 0.25.
Regarding RKDF, the enrichment ratio was at most 0.25.
Take TFCG: the enrichment ratio worked out at 5.19.
Consider GSLT, for which the enrichment ratio came to 9.31.
In the case of GSDN it was at most 0.25.
In the case of GSLA it was 6.7; in that of GSLS, 11.8.
Take GSDK: the enrichment ratio was at most 0.25.
For the variant GSLI, the enrichment ratio came out at 15.5.
Regarding AIWD, the enrichment ratio was at most 0.25.
For the variant LESL, the enrichment ratio was at most 0.25.
With MELM, the enrichment ratio is 17.7.
MFLM: the enrichment ratio was at most 0.25.
In the case of TELM it was 13.8; in that of MKLM, 7.36.
In the case of NELM it was at most 0.25.
In the case of QELM it was at most 0.25.
As to RAGW, the enrichment ratio was at most 0.25.
In the case of SSNF it was 1.62.
As to MSMV, the enrichment ratio turned out to be 12.7.
In the case of MSMI it was 23.5; in that of MSNL, at most 0.25; in that of MSMD, at most 0.25.
Consider MSWV, for which the enrichment ratio came to 10.2.
As for MSML, the enrichment ratio was 14.3.
In the case of MSMS it was at most 0.25.
Regarding MSLS, the enrichment ratio was found to be 5.72.
In the case of MSHK it was at most 0.25; in that of MSMG, 2.86; in that of MSLV, 14.7.
In the case of DWAP it was at most 0.25; in that of DRKM, at most 0.25; in that of HNAE, at most 0.25.
For the variant LMAI, the enrichment ratio is at most 0.25.
With EHKQ, the enrichment ratio is at most 0.25.
For REPP, the enrichment ratio is at most 0.25.
In the case of MSLE it was 3.24; in that of TGWQ, 22.6.
In the case of QSWQ it was 33.6; in that of QIWQ, 34.4.
